According to PubChem BioAssay AID1159580 (chemical genetic matrix, 2015):
Several values for one entry are separate records, joined by “and”; a condition that tells them apart may be missing. Equal values may be shown once. The whole screen tested about 5,500 compounds, of which about 2,000 (36%) were called active. About 18% were inconclusive and are not listed. Cut-off read from the data, not from the text of the source: active = normalized growth mostly below about 0.91 (no sharp cut-off); inconclusive = no clear call, values can overlap the other calls; inactive = mostly above about 0.92. The list shows a part of the results.

Assay: chemical genetic growth profiling, strain panel (AID 1159580);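 note: tested at 20 µM; growth read once vehicle control cultures reached saturation at 30 °C; 1 = growth at the plate median or of vehicle wells; lower values mean less growth of the strain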
Settings: S. cerevisiae deletion strains, growth OD

Measured: normalized growth

COc1ccc2c(c1)OC[C@@H](Cc1ccc(OC)c(OC)c1)[C@H]2O
inactive: locus YAL013W, strain DEP1, hits give low values 0.986 | locus YAL021C, strain ccr4, hits give low values 0.993 | locus YAL026C, strain drs2, hits give low values 1.02 | locus YAL030W, strain snc1, hits give low values 1.01 | locus YBL061C, strain skt5, hits give low values 1 | locus YBR009C, strain hhf1, hits give low values 0.993 | locus YBR021W, strain FUR4, hits give low values 1.06 | locus YBR023C, strain chs3, hits give low values 0.999 | locus YBR171W, strain sec66, hits give low values 1.01 | locus YBR229C, strain ROT2, hits give low values 1 | locus YBR231C, strain swc5, hits give low values 1.01 | locus YBR279W, strain paf1, hits give low values 1.02 | locus YCL011C, strain gbp2, hits give low values 1.01 | locus YCL016C, strain dcc1, hits give low values 1 | locus YCL029C, strain bik1, hits give low values 0.953 | locus YCL061C, strain MRC1, hits give low values 0.98 | locus YCL069W, strain vba3, hits give low values 1.01 | locus YCR088W, strain abp1, hits give low values 0.999 | locus YDL005C, strain med2, hits give low values 0.999 | locus YDL035C, strain GPR1, hits give low values 0.984 | locus YDL040C, strain nat1, hits give low values 0.991 | locus YDL074C, strain BRE1, hits give low values 0.995 | locus YDL101C, strain DUN1, hits give low values 1 | locus YDL134C, strain PPH21, hits give low values 1.06 | locus YDL185W, strain tfp1, hits give low values 0.943 | locus YDL192W, strain arf1, hits give low values 0.967 | locus YDR001C, strain nth1, hits give low values 1 | locus YDR069C, strain doa4, hits give low values 0.992 | locus YDR101C, strain arx1, hits give low values 0.981 | locus YDR159W, strain sac3, hits give low values 0.939 | locus YDR162C, strain NBP2, hits give low values 1.01 | locus YDR195W, strain ref2 1 | locus YDR297W, strain sur2, hits give low values 1 | locus YDR318W, strain mcm21, hits give low values 0.981 | locus YDR334W, strain swr1, hits give low values 1.02 | locus YDR335W, strain msn5, hits give low values 1.01 | locus YDR388W, hits give low values 0.969 | locus YDR392W, strain spt3, hits give low values 0.929 | locus YDR502C, strain sam2, hits give low values 0.983 | locus YEL003W, strain gim4, hits give low values 1.01 | locus YEL037C, strain rad23, hits give low values 1.01 | locus YEL061C, strain CIN8 (second series), hits give low values 1.01 | locus YEL061C, strain CIN8, hits give low values 0.99 | locus YER015W, strain faa2, hits give low values 1.01 | locus YER016W, strain bim1, hits give low values 1.01 | locus YER110C, hits give low values 0.978 | locus YER111C, strain swi4, hits give low values 1 | locus YER155C, strain BEM2 (second series), hits give low values 1.01 | locus YER155C, strain BEM2, hits give low values 0.984 | locus YER167W, strain BCK2, hits give low values 0.957 | locus YFR010W, strain ubp6, hits give low values 1.01 | locus YGL078C, strain dbp3, hits give low values 0.977 | locus YGL086W, strain mad1, hits give low values 0.989 | locus YGL167C, strain pmr1, hits give low values 1.01 | locus YGL173C, strain kem1, hits give low values 1.02 | locus YGL227W, strain vid30, hits give low values 0.999 | locus YGL240W, strain doc1, hits give low values 1.01 | locus YGL248W, strain PDE1, hits give low values 1.03 | locus YGL253W, strain hxk2, hits give low values 1 | locus YGR135W, strain pre9, hits give low values 0.99 | locus YGR252W, strain gcn5, hits give low values 1.01 | locus YHR013C, strain ard1, hits give low values 1.01 | locus YHR027C, strain rpn1, hits give low values 0.999 | locus YHR030C, strain SLT2, hits give low values 0.987 and 0.938 | locus YHR079C, strain IRE1 (second series), hits give low values 0.979 | locus YHR079C, strain IRE1, hits give low values 0.956 | locus YHR094C, strain hxt1, hits give low values 0.978 | locus YHR129C, strain ARP1, hits give low values 0.994 | locus YHR142W, strain chs7, hits give low values 0.975 | locus YHR200W, strain rpn10, hits give low values 0.966 | locus YIL066C, strain RNR3, hits give low values 1.01 | locus YIL073C, strain SPO22, hits give low values 0.919 | locus YIR030C, strain dcg1, hits give low values 0.955 | locus YJL092W, strain hpr5, hits give low values 1.01 | locus YJL095W, strain BCK1 (second series), hits give low values 1.01 | locus YJL095W, strain BCK1, hits give low values 1.04 and 0.939 | locus YJL115W, strain asf1, hits give low values 1.01 | locus YJL129C, strain trk1, hits give low values 0.956 | locus YJL134W, strain LCB3, hits give low values 0.991 | locus YJL154C, strain vps35, hits give low values 1.01 | locus YJL164C, strain tpk1, hits give low values 0.993 | locus YJL166W, strain qcr8, hits give low values 1.01 | locus YJL168C, strain set2, hits give low values 0.997 | locus YJL187C, strain SWE1 (second series), hits give low values 1.01 | locus YJL187C, strain SWE1, hits give low values 1 | locus YJR043C, strain POL32, hits give low values 1.01
active: locus YDR137W, strain rgp1, hits give low values 0.806
